Source: paper PMC7862700, “An all-to-all approach to the identification of sequence-specific readers for epigenetic DNA modifications on cytosine”

Columns and labels:
Assay in all cases: DAPPL (digital affinity profiling via proximity ligation, sequencing); 10 mM Tris-HCl pH 7.5, 50 mM NaCl, 1 mM DTT, 4% glycerol, room temperature, 30 min; GST-TFs on glutathione beads, 16-mer random dsDNA library, 0.1% formaldehyde crosslink after washing; high values mean tight binding
FEV = target: T1, FEV (Homo sapiens, UniProt Q99581 1-238); details: protein: recombinant; tags: N-terminal GST; dsDNA, one strand shown
T1 sequence: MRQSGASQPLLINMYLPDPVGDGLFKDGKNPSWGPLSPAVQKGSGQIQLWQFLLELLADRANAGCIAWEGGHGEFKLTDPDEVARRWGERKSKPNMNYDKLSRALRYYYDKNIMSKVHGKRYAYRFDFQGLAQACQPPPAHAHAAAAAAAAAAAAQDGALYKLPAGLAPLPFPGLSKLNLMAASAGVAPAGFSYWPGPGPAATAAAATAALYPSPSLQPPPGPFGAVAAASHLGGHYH
Summary of the method: (§1)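 The binding signal reported is, for every hexamer, its read frequency for a factor over its read frequency for the tag-only sample. Reads came from pools of yeast-expressed, GST-fused human transcription factors on glutathione beads, barcoded with DNA and mixed with that sample, which were incubated with 200 nmole of a random double-stranded 16-mer DNA library in Tris/NaCl/DTT/glycerol buffer at room temperature for 30 min. After washing, the pools were crosslinked with 0.1% formaldehyde, proximity-ligated with BsaI/T4 ligase for 1 h at 37 °C, PCR-amplified and sequenced on an Illumina NextSeq500.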

ETV5 = ETV5 (Homo sapiens, UniProt P41161 1-510); details: protein: recombinant; tags: N-terminal GST; dsDNA, one strand shown
Summary of the method: as §1

HSF1 = HSF1 (Homo sapiens, UniProt Q00613 1-529); details: protein: recombinant; tags: N-terminal GST; chain copies: 3; dsDNA, one strand shown
Summary of the method: as §1

SPIC = target: T2, SPIC (Homo sapiens, UniProt Q8N5J4 1-248); details: protein: recombinant; tags: N-terminal GST; dsDNA, one strand shown
T2 sequence: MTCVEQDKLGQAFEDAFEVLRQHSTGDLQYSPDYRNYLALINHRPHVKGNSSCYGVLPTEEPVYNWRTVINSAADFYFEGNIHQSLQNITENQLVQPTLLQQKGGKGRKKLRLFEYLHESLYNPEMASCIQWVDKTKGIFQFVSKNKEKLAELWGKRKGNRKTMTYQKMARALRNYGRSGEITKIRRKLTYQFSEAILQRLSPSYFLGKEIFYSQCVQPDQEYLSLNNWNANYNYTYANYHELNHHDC
Summary of the method: as §1

ELF4 = ELF4 (Homo sapiens, UniProt Q99607 1-663); details: protein: recombinant; tags: N-terminal GST; dsDNA, one strand shown
Summary of the method: as §1

ELK4 = target: T3, ELK4 (Homo sapiens, UniProt P28324-2 1-405); details: protein: recombinant; tags: N-terminal GST; dsDNA, one strand shown
T3 sequence: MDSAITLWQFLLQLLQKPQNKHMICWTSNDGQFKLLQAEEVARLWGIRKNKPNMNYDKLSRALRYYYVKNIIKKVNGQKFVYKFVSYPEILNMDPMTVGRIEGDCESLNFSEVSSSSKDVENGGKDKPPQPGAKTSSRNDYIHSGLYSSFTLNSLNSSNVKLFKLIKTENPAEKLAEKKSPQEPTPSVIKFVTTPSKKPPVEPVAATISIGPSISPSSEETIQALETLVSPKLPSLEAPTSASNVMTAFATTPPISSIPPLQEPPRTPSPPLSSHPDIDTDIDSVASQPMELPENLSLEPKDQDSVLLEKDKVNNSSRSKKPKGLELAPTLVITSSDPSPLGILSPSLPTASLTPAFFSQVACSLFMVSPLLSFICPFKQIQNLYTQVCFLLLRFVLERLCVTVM
Summary of the method: as §1

ETV2 = target: T4, ETV2 (Homo sapiens, UniProt O00321 1-342); details: protein: recombinant; tags: N-terminal GST; dsDNA, one strand shown
T4 sequence: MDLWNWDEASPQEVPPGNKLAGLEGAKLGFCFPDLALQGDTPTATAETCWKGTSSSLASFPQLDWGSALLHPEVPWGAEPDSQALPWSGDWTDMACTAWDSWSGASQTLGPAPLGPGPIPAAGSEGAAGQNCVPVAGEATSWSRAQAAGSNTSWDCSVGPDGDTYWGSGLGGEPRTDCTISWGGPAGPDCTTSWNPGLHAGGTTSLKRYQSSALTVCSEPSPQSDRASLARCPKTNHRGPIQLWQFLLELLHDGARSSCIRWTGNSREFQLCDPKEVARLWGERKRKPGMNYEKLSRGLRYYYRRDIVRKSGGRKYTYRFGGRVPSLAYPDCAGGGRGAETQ
Summary of the method: as §1

ELF3 = target: T5, ELF3 (Homo sapiens, UniProt P78545 1-371); details: protein: recombinant; tags: N-terminal GST; dsDNA, one strand shown
T5 sequence: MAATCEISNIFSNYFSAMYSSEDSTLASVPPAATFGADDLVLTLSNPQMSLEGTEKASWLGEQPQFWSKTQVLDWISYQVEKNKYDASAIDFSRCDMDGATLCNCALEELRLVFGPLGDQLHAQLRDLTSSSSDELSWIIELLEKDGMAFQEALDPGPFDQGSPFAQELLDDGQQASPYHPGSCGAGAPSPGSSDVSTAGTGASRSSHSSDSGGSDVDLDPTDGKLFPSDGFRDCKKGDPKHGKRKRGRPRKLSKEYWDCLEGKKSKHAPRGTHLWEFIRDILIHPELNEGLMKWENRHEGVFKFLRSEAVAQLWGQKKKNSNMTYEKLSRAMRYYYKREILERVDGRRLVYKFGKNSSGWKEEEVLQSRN
Summary of the method: as §1

CRX = CRX (Homo sapiens, UniProt O43186 1-299); details: protein: recombinant; tags: N-terminal GST; dsDNA, one strand shown
Summary of the method: as §1

ETV1 = ETV1 (Homo sapiens, UniProt P50549 1-477); details: protein: recombinant; tags: N-terminal GST; dsDNA, one strand shown
Summary of the method: as §1

ERF = target: T6, ERF (Homo sapiens, UniProt P50548 1-548); details: protein: recombinant; tags: N-terminal GST; dsDNA, one strand shown
T6 sequence: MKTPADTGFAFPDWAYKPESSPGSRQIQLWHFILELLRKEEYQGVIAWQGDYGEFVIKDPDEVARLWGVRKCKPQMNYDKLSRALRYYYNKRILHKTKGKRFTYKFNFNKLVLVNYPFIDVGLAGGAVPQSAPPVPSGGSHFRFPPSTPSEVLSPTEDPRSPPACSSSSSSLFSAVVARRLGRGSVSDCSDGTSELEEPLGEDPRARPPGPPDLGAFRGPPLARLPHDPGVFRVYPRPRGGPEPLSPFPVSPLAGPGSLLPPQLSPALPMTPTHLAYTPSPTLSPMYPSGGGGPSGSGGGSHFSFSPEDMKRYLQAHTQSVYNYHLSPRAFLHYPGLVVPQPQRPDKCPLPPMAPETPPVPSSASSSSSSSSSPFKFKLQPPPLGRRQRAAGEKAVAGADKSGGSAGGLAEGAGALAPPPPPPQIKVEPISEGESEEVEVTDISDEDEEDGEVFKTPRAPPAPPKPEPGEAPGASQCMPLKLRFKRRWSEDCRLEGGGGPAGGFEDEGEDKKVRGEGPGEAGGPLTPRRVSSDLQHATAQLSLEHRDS
Summary of the method: as §1

ETV3L = target: T7, ETV3L (Homo sapiens, UniProt Q6ZN32 1-361); details: protein: recombinant; tags: N-terminal GST; dsDNA, one strand shown
T7 sequence: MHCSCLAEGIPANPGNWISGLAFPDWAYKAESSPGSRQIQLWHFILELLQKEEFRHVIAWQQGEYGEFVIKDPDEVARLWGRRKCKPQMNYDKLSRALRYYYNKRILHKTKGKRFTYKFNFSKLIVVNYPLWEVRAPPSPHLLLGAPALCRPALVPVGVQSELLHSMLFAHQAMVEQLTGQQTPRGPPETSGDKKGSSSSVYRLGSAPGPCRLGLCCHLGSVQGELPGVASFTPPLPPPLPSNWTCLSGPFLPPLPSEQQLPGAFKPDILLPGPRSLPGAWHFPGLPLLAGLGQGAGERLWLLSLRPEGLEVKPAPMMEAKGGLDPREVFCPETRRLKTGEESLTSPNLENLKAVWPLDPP
Summary of the method: as §1

ETS2 = target: T8, ETS2 (Homo sapiens, UniProt P15036 1-469); details: protein: recombinant; tags: N-terminal GST; dsDNA, one strand shown
T8 sequence: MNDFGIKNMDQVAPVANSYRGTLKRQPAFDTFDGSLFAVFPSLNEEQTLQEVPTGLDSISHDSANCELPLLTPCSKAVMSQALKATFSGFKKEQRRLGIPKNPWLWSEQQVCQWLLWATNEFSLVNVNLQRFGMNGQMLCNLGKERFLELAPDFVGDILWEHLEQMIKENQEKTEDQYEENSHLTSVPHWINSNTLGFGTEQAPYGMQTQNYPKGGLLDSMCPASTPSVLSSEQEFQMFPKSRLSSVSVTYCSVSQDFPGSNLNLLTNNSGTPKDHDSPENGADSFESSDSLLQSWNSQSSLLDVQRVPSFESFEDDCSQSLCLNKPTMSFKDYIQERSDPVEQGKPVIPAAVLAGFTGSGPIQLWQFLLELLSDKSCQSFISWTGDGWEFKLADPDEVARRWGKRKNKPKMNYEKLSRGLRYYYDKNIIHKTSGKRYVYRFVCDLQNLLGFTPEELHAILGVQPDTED
Summary of the method: as §1

SPDEF = target: T9, SPDEF (Homo sapiens, UniProt O95238 1-335); details: protein: recombinant; tags: N-terminal GST; dsDNA, one strand shown
T9 sequence: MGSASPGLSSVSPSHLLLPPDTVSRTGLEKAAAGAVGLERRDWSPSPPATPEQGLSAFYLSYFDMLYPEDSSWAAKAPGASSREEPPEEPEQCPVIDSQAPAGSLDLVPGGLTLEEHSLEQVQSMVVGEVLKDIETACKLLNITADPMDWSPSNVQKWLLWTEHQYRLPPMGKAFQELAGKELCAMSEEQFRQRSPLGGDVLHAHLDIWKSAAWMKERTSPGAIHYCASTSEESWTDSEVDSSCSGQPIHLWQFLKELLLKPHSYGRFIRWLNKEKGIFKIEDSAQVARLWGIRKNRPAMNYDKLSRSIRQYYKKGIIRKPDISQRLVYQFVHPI
Summary of the method: as §1

ETV7 = target: T10, ETV7 (Homo sapiens, UniProt Q9Y603 1-341); details: protein: recombinant; tags: N-terminal GST; dsDNA, one strand shown
T10 sequence: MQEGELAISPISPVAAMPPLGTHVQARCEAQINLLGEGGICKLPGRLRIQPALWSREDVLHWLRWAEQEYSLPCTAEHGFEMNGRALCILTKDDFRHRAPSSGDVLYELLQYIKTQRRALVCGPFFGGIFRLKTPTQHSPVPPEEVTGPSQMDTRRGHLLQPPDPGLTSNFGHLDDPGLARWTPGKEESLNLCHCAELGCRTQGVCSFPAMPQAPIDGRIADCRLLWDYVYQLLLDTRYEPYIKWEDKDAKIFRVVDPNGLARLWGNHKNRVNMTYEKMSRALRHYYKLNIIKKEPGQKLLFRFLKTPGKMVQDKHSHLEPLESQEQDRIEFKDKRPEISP
Summary of the method: as §1

ELF5 = target: T11, ELF5 (Homo sapiens, UniProt Q9UKW6-2 1-255); details: protein: recombinant; tags: N-terminal GST; dsDNA, one strand shown
T11 sequence: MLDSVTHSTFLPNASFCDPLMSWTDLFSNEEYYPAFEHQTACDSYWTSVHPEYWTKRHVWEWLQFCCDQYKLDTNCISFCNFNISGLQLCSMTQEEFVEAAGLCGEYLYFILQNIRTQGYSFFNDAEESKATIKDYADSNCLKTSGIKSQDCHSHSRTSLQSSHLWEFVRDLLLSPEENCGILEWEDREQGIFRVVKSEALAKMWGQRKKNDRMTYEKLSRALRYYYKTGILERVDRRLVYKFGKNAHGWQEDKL
Summary of the method: as §1

ETV3 = target: T12, ETV3 (Homo sapiens, UniProt P41162-2 1-143); details: protein: recombinant; tags: N-terminal GST; dsDNA, one strand shown
T12 sequence: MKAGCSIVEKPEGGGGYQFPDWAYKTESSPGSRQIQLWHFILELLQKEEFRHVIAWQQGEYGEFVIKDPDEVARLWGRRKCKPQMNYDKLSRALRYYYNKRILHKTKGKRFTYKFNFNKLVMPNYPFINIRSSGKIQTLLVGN
Summary of the method: as §1

ETV6 = ETV6 (Homo sapiens, UniProt P41212 1-452); details: protein: recombinant; tags: N-terminal GST; dsDNA, one strand shown
Summary of the method: as §1

Sequence of CRX (O43186 whole entry): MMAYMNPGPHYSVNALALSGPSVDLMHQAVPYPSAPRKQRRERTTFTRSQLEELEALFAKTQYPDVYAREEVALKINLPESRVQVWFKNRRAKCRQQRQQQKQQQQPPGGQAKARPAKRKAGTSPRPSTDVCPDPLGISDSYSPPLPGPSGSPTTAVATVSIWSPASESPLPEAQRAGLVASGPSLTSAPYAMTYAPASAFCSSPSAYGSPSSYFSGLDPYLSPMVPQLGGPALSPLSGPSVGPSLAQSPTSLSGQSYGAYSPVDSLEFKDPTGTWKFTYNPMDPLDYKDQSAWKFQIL
Sequence of ETV1 (P50549 whole entry): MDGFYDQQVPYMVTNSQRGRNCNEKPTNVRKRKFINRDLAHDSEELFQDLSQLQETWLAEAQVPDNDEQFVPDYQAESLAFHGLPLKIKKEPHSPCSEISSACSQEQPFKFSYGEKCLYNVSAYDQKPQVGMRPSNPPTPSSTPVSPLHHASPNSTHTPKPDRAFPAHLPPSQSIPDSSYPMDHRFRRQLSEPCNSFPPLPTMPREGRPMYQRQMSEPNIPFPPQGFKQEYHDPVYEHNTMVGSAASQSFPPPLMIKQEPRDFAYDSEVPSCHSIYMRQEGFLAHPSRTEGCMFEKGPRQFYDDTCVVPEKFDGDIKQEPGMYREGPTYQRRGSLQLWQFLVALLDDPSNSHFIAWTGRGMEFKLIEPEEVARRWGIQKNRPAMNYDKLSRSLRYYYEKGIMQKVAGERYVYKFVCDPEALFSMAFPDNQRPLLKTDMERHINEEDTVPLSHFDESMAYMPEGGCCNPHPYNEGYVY
Sequence of ELF4 (Q99607 whole entry): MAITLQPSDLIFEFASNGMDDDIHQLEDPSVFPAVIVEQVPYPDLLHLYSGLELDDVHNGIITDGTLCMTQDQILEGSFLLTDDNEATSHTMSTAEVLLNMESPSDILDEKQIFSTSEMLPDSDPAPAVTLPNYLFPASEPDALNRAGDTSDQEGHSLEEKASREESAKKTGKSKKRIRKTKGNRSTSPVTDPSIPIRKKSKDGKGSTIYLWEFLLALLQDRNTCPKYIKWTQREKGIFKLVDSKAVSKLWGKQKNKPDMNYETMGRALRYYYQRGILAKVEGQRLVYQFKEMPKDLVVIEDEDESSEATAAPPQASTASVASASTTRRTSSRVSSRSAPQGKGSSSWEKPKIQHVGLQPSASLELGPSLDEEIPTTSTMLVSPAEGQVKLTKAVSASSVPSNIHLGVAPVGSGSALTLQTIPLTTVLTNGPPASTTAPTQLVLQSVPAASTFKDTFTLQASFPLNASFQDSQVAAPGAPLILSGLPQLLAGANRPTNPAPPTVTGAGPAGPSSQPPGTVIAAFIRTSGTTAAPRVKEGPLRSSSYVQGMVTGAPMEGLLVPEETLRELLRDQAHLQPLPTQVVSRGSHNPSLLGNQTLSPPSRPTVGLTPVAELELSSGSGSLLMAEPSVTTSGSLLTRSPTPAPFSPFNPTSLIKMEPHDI
Sequence of ETV5 (P41161 whole entry): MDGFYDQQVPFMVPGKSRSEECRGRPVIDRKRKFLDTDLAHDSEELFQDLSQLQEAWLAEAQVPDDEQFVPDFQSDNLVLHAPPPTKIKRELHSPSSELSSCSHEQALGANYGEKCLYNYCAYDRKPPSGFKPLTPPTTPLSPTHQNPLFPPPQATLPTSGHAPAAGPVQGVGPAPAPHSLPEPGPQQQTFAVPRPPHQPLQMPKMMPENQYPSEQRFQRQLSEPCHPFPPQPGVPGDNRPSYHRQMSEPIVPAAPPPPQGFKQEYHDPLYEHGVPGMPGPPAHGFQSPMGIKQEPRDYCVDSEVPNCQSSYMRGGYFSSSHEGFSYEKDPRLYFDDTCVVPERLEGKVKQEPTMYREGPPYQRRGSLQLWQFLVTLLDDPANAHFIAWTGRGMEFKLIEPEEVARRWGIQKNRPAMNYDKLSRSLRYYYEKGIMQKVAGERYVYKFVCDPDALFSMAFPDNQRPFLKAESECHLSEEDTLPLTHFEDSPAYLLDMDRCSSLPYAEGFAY
Sequence of ETV6 (P41212 whole entry): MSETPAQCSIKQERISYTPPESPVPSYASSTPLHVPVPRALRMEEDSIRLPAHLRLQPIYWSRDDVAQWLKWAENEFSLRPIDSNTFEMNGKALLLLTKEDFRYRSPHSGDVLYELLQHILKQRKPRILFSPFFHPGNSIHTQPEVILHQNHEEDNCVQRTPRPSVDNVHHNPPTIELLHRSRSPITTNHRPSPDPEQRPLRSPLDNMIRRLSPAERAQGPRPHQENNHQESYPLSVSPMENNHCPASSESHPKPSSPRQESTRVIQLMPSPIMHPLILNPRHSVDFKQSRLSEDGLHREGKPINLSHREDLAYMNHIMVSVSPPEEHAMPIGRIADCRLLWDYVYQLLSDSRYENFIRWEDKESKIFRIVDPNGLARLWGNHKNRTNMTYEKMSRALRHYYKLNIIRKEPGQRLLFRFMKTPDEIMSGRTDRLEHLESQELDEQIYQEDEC
Sequence of HSF1 (Q00613 whole entry): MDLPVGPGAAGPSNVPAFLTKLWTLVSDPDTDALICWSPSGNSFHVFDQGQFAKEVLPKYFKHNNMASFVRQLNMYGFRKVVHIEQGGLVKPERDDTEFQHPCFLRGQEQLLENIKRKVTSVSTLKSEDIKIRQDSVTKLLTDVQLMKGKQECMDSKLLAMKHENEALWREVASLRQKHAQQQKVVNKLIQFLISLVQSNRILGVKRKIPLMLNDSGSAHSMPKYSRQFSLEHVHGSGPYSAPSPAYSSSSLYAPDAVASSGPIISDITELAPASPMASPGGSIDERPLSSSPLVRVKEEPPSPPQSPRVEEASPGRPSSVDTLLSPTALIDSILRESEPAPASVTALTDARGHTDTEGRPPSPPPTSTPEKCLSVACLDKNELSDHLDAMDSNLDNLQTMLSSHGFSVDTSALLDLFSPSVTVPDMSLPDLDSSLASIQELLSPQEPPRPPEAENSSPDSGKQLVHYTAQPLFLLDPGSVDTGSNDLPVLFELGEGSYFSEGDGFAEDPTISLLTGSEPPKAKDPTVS

**Q.** Which binding signal (FEV) does the source give for GATATA here?
**A.** 1.08 fold enrichment (6-mer frequency, TF over GST control)

**Q.** What about the binding signal (ETV5) of the same sequence?
**A.** 1.13 fold enrichment (6-mer frequency, TF over GST control)

**Q.** What about the binding signal (HSF1) of the same sequence?
**A.** 1.09 fold enrichment (6-mer frequency, TF over GST control)

**Q.** And the binding signal (SPIC)?
**A.** 1.13 fold enrichment (6-mer frequency, TF over GST control)

**Q.** And the binding signal (ELF4)?
**A.** 1.06 fold enrichment (6-mer frequency, TF over GST control)

**Q.** And the binding signal (ELK4)?
**A.** 1.18 fold enrichment (6-mer frequency, TF over GST control)

**Q.** And the binding signal (ETV2)?
**A.** 1.19 fold enrichment (6-mer frequency, TF over GST control)

**Q.** What about the binding signal (ELF3) of the same sequence?
**A.** 1.33 fold enrichment (6-mer frequency, TF over GST control)

**Q.** What about the binding signal (CRX) of the same sequence?
**A.** 1.19 fold enrichment (6-mer frequency, TF over GST control)

**Q.** And the binding signal (ETV1)?
**A.** 1.08 fold enrichment (6-mer frequency, TF over GST control)

**Q.** And the binding signal (ERF)?
**A.** 1.15 fold enrichment (6-mer frequency, TF over GST control)

**Q.** And the binding signal (ETV3L)?
**A.** 1.18 fold enrichment (6-mer frequency, TF over GST control)

**Q.** What about the binding signal (ETS2) of the same sequence?
**A.** 1.16 fold enrichment (6-mer frequency, TF over GST control)

**Q.** What about the binding signal (SPDEF) of the same sequence?
**A.** 1.32 fold enrichment (6-mer frequency, TF over GST control)

**Q.** And the binding signal (ETV7)?
**A.** 1.1 fold enrichment (6-mer frequency, TF over GST control)

**Q.** What about the binding signal (ELF5) of the same sequence?
**A.** 1.13 fold enrichment (6-mer frequency, TF over GST control)

**Q.** What about the binding signal (ETV3) of the same sequence?
**A.** 1.09 fold enrichment (6-mer frequency, TF over GST control)

**Q.** What about the binding signal (ETV6) of the same sequence?
**A.** 1.12 fold enrichment (6-mer frequency, TF over GST control)
